# Data published in paper PMC7862700, “An all-to-all approach to the identification of sequence-specific readers for epigenetic DNA modifications on cytosine”.
# Key:
# Assay in all cases: DAPPL (digital affinity profiling via proximity ligation, sequencing); 10 mM Tris-HCl pH 7.5, 50 mM NaCl, 1 mM DTT, 4% glycerol, room temperature, 30 min; GST-TFs on glutathione beads, 16-mer random dsDNA library, 0.1% formaldehyde crosslink after washing; high values mean tight binding
# Details in all cases: protein: recombinant; tags: N-terminal GST; dsDNA, one strand shown
# FEV = biological target: T1, FEV (Homo sapiens, UniProt Q99581 1-238)
# T1 sequence: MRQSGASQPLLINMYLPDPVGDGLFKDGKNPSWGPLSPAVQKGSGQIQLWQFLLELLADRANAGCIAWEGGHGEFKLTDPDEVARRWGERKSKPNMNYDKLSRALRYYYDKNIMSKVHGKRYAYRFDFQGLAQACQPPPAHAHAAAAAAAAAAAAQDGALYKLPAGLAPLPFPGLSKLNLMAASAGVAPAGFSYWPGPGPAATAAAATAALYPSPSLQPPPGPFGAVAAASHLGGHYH
# Procedure, shortened: (§1)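 Sequencing on an Illumina NextSeq500 followed washing, crosslinking with 0.1% formaldehyde, proximity ligation (BsaI/T4 ligase, 1 h, 37 °C) and PCR amplification of pools that had been incubated for 30 min at room temperature with 200 nmole of a random double-stranded 16-mer DNA library in Tris/NaCl/DTT/glycerol buffer. Each pool held DNA-barcoded human transcription factors, expressed in yeast as GST fusions and captured on glutathione beads, plus a tag-only sample. Binding signal is a hexamer's read frequency for a factor divided by its frequency in the tag-only sample.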
# ETV5 = ETV5 (Homo sapiens, UniProt P41161 1-510)
# Procedure, shortened: as §1
# SPIC = biological target: T2, SPIC (Homo sapiens, UniProt Q8N5J4 1-248)
# T2 sequence: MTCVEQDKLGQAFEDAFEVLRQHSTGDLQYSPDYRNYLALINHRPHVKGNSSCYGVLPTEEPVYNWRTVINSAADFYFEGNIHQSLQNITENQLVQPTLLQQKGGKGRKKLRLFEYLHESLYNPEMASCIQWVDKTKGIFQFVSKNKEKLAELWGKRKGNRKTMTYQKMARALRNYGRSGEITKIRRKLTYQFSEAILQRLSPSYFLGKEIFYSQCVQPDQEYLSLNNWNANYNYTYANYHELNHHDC
# Procedure, shortened: as §1
# ELF4 = ELF4 (Homo sapiens, UniProt Q99607 1-663)
# Procedure, shortened: as §1
# ELK4 = biological target: T3, ELK4 (Homo sapiens, UniProt P28324-2 1-405)
# T3 sequence: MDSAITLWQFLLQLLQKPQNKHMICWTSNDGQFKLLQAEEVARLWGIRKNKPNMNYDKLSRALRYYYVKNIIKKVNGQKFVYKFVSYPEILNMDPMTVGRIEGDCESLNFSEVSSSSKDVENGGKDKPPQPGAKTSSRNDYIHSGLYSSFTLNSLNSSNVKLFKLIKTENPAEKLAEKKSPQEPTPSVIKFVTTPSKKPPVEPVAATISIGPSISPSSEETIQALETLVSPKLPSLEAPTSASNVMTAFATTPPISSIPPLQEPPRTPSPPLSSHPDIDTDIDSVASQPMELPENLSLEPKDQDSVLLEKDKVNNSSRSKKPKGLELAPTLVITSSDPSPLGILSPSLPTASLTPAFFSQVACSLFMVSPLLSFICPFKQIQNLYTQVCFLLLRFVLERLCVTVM
# Procedure, shortened: as §1
# ETV2 = biological target: T4, ETV2 (Homo sapiens, UniProt O00321 1-342)
# T4 sequence: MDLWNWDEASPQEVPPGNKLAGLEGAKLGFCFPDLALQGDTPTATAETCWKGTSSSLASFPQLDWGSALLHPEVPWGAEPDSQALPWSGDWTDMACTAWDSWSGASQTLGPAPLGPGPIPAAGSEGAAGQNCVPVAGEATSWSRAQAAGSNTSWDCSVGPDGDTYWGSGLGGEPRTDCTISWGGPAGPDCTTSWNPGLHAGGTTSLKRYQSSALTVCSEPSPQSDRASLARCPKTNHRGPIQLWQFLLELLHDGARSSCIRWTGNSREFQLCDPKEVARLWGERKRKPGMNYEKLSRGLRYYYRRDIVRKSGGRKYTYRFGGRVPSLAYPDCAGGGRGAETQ
# Procedure, shortened: as §1
# ELF3 = biological target: T5, ELF3 (Homo sapiens, UniProt P78545 1-371)
# T5 sequence: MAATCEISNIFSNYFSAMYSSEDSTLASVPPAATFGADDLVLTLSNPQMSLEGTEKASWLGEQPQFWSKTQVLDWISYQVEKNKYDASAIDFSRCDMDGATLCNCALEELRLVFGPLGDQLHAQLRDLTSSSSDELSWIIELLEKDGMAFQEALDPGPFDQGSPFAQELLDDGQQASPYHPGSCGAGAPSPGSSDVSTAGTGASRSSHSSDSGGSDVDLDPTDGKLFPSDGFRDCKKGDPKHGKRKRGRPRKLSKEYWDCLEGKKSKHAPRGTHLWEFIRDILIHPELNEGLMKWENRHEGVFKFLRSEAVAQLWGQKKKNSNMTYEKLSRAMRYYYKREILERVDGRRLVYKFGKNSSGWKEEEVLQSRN
# Procedure, shortened: as §1
# CRX = CRX (Homo sapiens, UniProt O43186 1-299)
# Procedure, shortened: as §1
# ETV1 = ETV1 (Homo sapiens, UniProt P50549 1-477)
# Procedure, shortened: as §1
# ERF = biological target: T6, ERF (Homo sapiens, UniProt P50548 1-548)
# T6 sequence: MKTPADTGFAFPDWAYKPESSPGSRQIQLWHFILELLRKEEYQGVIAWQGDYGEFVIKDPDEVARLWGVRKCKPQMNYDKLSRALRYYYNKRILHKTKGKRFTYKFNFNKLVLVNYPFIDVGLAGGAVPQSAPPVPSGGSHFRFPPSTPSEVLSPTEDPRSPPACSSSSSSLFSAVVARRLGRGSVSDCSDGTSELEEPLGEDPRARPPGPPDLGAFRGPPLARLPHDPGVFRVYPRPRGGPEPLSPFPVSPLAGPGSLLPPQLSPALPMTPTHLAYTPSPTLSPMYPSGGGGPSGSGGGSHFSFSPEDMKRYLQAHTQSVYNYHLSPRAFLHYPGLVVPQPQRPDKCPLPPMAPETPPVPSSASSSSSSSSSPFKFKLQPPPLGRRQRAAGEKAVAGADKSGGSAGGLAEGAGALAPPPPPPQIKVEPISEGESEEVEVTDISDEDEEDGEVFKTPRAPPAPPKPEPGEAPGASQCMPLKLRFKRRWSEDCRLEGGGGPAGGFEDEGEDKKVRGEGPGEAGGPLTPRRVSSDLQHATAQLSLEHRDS
# Procedure, shortened: as §1
# ETV3L = biological target: T7, ETV3L (Homo sapiens, UniProt Q6ZN32 1-361)
# T7 sequence: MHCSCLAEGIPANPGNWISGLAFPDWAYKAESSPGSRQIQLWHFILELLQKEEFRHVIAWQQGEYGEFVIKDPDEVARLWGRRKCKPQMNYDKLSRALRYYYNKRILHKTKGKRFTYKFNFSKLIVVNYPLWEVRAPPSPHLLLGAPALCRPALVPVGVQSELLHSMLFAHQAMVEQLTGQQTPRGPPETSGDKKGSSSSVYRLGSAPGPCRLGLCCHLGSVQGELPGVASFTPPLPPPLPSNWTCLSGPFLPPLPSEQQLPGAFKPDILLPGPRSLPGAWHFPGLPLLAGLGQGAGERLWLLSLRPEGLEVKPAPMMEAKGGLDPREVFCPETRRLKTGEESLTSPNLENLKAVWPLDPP
# Procedure, shortened: as §1
# ETS2 = biological target: T8, ETS2 (Homo sapiens, UniProt P15036 1-469)
# T8 sequence: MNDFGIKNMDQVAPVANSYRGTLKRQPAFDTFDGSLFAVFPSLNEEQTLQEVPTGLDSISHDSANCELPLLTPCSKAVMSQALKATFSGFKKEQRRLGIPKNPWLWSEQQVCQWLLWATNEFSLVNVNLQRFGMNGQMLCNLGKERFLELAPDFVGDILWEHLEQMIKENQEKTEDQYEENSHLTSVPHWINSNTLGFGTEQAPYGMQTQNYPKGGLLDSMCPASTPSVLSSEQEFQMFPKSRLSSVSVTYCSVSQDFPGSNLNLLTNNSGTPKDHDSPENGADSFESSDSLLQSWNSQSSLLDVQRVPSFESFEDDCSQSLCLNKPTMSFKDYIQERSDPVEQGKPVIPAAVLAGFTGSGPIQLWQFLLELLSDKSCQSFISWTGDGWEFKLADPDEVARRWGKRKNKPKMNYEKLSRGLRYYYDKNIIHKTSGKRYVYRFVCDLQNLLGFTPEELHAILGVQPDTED
# Procedure, shortened: as §1
# SPDEF = biological target: T9, SPDEF (Homo sapiens, UniProt O95238 1-335)
# T9 sequence: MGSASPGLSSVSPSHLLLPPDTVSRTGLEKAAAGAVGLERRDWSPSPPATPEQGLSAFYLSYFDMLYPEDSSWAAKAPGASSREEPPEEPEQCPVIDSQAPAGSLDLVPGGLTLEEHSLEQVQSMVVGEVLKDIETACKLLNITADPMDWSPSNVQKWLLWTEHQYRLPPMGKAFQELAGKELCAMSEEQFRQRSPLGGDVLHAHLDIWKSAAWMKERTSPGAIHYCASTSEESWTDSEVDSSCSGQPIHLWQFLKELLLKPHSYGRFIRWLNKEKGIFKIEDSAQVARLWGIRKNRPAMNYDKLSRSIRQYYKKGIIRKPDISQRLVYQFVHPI
# Procedure, shortened: as §1
# ETV7 = biological target: T10, ETV7 (Homo sapiens, UniProt Q9Y603 1-341)
# T10 sequence: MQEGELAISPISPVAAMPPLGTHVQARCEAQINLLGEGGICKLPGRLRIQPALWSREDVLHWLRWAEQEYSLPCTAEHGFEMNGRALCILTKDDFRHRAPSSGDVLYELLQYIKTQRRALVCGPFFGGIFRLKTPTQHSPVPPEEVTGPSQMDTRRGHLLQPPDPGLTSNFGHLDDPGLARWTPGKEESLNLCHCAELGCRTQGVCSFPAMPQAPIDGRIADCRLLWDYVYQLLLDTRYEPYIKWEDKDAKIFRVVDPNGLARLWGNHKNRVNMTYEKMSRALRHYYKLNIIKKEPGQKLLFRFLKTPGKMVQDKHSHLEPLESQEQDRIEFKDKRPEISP
# Procedure, shortened: as §1
# ELF5 = biological target: T11, ELF5 (Homo sapiens, UniProt Q9UKW6-2 1-255)
# T11 sequence: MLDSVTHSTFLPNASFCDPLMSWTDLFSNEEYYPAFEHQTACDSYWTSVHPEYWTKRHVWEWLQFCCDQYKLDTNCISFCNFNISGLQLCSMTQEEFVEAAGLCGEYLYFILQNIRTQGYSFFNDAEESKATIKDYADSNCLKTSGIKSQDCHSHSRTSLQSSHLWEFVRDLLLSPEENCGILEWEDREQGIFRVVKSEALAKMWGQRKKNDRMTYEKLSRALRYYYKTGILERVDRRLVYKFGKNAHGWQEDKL
# Procedure, shortened: as §1
# ETV3 = biological target: T12, ETV3 (Homo sapiens, UniProt P41162-2 1-143)
# T12 sequence: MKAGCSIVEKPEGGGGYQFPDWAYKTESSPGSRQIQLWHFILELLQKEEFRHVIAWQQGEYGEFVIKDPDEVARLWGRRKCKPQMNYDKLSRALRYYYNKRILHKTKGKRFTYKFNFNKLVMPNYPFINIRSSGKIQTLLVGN
# Procedure, shortened: as §1
# ETV6 = ETV6 (Homo sapiens, UniProt P41212 1-452)
# Procedure, shortened: as §1
# Chain of ETV1 (P50549 whole entry): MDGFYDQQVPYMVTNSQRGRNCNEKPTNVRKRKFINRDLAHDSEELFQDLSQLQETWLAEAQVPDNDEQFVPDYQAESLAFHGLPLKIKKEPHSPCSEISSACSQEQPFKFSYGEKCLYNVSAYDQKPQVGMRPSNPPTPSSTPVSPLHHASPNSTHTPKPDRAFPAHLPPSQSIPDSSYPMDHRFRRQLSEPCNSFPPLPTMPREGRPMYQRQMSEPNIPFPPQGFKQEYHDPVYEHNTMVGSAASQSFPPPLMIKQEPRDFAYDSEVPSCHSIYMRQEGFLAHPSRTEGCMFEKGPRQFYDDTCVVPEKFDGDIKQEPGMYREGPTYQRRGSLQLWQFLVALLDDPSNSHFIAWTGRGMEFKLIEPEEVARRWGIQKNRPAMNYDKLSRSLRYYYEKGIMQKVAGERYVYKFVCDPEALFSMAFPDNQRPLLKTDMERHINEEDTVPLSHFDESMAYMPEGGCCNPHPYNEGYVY
# Chain of ETV5 (P41161 whole entry): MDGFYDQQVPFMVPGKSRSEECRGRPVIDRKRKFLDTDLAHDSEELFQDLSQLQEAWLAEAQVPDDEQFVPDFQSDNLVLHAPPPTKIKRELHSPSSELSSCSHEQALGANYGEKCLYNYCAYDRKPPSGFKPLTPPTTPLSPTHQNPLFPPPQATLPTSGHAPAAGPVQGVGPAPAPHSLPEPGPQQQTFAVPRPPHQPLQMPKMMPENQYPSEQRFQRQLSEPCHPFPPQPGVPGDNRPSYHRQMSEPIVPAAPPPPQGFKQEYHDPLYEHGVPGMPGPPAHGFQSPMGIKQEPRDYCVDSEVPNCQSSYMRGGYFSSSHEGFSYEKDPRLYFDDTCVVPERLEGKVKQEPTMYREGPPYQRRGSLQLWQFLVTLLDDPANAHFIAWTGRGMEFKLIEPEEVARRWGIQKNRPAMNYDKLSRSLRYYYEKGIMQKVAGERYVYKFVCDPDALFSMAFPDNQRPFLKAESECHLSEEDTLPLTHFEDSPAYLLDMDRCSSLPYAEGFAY
# Chain of ETV6 (P41212 whole entry): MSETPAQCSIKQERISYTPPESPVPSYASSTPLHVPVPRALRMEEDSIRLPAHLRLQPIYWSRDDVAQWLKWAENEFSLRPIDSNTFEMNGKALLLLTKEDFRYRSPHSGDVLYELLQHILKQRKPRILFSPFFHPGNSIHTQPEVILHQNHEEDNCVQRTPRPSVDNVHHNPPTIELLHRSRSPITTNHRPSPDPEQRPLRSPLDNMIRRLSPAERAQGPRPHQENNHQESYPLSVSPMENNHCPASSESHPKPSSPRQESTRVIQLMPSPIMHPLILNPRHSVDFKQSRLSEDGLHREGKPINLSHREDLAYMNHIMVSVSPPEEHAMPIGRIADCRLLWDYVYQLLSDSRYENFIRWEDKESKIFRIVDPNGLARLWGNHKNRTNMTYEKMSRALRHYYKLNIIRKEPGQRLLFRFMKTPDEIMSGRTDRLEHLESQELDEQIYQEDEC
# Chain of ELF4 (Q99607 whole entry): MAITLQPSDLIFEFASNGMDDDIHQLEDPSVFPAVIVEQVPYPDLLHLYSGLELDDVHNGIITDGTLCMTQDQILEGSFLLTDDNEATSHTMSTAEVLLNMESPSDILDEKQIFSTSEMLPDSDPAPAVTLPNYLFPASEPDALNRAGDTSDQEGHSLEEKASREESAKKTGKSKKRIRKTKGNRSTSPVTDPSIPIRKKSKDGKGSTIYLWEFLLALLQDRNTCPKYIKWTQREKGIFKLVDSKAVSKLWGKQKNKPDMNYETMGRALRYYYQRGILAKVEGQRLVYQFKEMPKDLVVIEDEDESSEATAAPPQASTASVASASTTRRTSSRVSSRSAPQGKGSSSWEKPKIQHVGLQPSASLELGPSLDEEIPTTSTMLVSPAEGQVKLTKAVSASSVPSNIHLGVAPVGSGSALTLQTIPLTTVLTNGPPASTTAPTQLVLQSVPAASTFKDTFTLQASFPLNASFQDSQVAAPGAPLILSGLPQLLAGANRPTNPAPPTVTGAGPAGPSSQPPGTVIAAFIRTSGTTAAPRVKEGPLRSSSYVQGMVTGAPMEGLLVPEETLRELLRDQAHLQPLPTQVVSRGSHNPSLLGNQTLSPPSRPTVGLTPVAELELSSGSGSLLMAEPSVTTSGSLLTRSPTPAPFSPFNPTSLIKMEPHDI
# Chain of CRX (O43186 whole entry): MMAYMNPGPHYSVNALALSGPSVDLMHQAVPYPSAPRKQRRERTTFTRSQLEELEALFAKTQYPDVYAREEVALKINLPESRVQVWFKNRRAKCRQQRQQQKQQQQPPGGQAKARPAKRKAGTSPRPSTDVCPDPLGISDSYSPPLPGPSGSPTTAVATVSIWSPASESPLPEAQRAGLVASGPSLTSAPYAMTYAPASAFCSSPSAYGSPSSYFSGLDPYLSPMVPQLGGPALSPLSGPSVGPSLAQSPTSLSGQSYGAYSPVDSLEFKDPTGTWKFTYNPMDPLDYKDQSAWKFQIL
sequence,measurement,setting,value
TCATGC,binding signal,FEV,"1.14 fold enrichment (6-mer frequency, TF over GST control)"
same,binding signal,ETV5,"1.09 fold enrichment (6-mer frequency, TF over GST control)"
same,binding signal,SPIC,"1.11 fold enrichment (6-mer frequency, TF over GST control)"
same,binding signal,ELF4,"1.18 fold enrichment (6-mer frequency, TF over GST control)"
same,binding signal,ELK4,"1.27 fold enrichment (6-mer frequency, TF over GST control)"
same,binding signal,ETV2,"1.31 fold enrichment (6-mer frequency, TF over GST control)"
same,binding signal,ELF3,"1.18 fold enrichment (6-mer frequency, TF over GST control)"
same,binding signal,CRX,"1.03 fold enrichment (6-mer frequency, TF over GST control)"
same,binding signal,ETV1,"1.17 fold enrichment (6-mer frequency, TF over GST control)"
same,binding signal,ERF,"1.13 fold enrichment (6-mer frequency, TF over GST control)"
same,binding signal,ETV3L,"1.12 fold enrichment (6-mer frequency, TF over GST control)"
same,binding signal,ETS2,"1.13 fold enrichment (6-mer frequency, TF over GST control)"
same,binding signal,SPDEF,"1.18 fold enrichment (6-mer frequency, TF over GST control)"
same,binding signal,ETV7,"1.17 fold enrichment (6-mer frequency, TF over GST control)"
same,binding signal,ELF5,"1.07 fold enrichment (6-mer frequency, TF over GST control)"
same,binding signal,ETV3,"1.18 fold enrichment (6-mer frequency, TF over GST control)"
same,binding signal,ETV6,"1.11 fold enrichment (6-mer frequency, TF over GST control)"
